Screening results as filed in PubChem BioAssay.
TDP1 cell noCPT = qHTS for Inhibitors of human tyrosyl-DNA phosphodiesterase 1 (TDP1): qHTS in cells in absence of CPT; DT40 Tdp1-/- hTDP1 cells, no CPT, ATP luminescence, 48 h; Potency, µM (series often up to 46.2 µM), for the others: at the top dose activity change, negative = growth inhibition, hits mostly inhibitors; hit rate 15% among 420,000; AID 686978, 2013; note: potency is the fitted concentration of half-maximal effect; % is set by controls: 0 for no effect and ±100 for the full control effect; nearly all actives have a fitted effect of over 55% in size
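Readout: luminescence from CellTiter-Glo after 30 min in the dark at RT. Cells: DT40 Tdp1-/- with stable hTDP1, 400/well. Exposure: compounds alone, ≥48 hr, 37 °C.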
DT40 TDP1 CPT = qHTS for Inhibitors of human tyrosyl-DNA phosphodiesterase 1 (TDP1): qHTS in cells in presence of CPT. Potency, µM (doses to about 46.2 µM), for the others: top-dose activity change, negative = growth inhibition, usual class: inhibitors. AID 686979, 2013. chicken DT40 Tdp1-/-;hTDP1 cells + 20 nM CPT, ATP luminescence, 48 h. hit rate 12% among 420,000; note: potency is the fitted concentration of half-maximal effect; % is set by controls: 0 for no effect and ±100 for the full control effect; nearly all actives have a fitted effect of over 55% in size
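Cell growth measured by CellTiter-Glo luminescence after a minimum 48 h, 37 C compound exposure with 20 nM CPT in Tdp1-knockout DT40 cells stably expressing hTDP1, seeded 400/well; qHTS titration format.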
ATXN2 expr inh = Primary qHTS for Inhibitors of ATXN expression; Potency, µM (series often up to 57 µM), for the others: at the top dose activity change, negative = inhibition, actives largely listed as inhibitors; AID 1745845, 2022; hit rate 0.72% among 360,000; HEK-293 ATXN2-luciferase reporter, luminescence, 24 h; note: potency is the fitted concentration of half-maximal effect; % is set by controls: 0 for no effect and ±100 for the full control effect; nearly all actives have a fitted effect of over 55% in size
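qHTS (up to 57 uM final) was run with 24 h compound exposure of reporter cells at 37 °C. Each well was multiplexed: SteadyGlo luminescence measured ATXN2-luciferase expression after a fluorogenic Gly-Phe-AFC viability readout (25 uM final).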
S2 tox = Viability Counterscreen for Primary qHTS for Inhibitors of ATXN expression; S2 cells (HEK-293 line with an ATXN2-luciferase reporter) viability, CellTiter-Fluor protease fluorescence, 24 h; Potency, µM (titrated, usually from 56.7 µM), hits mostly cytotoxic; hit rate 0.49% among 400,000; AID 651635, 2014; note: potency is the fitted concentration of half-maximal effect; nearly all actives have a fitted effect of over 40% in size
HepG2 viability = qHTS for Inhibitors of TGF-b: Cytotox Counterscreen | HepG2 CAGA-GFP viability, ATP luminescence, 18 h | AID 588856, 2011 | hit rate 0.76% among 410,000 | Potency, µM (series often up to 46.1 µM), for the others: top-dose activity change, negative = cytotoxicity, most hits filed as cytotoxic; note: potency is the fitted concentration of half-maximal effect
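CellTiter-Glo luminescence gave cytotoxicity after 18 hours at 37 degrees C. The cells were HepG2 CAGA-GFP in 1% FBS DMEM, stimulated with 500 pg/mL TGF-beta after compound addition. %Activity was normalised to no-cell wells (complete cell-killing) and DMSO (no toxicity), and curves were fitted and classified.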
TGFb SMAD3 inh = qHTS for Inhibitors of TGF-b; HepG2 CAGA-GFP TGF-b/SMAD3 reporter, GFP fluorescence, 18 h; TGF-beta stimulated, 500 pg/mL final; Potency, µM (highest dose often 46.1 µM), without a hit: top-dose activity, negative = inhibition, most hits filed as inhibitors; hit rate 1.2% among 410,000; AID 588855, 2011; note: potency is the fitted concentration of half-maximal effect; % is set by controls: 0 for no effect and ±100 for the full control effect; nearly all actives have a fitted effect of over 65% in size
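HEPG2 CAGA-GFP cells (1000/well, DMEM with 1% FBS) were pre-incubated 2 h at 37 degrees C, given compound by pin tool, then stimulated with TGF-beta at 500 pg/mL final for 18 h before per-cell GFP fluorescence imaging.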
SKNSH spheroid = qHTS of pediatric cancer cell lines to identify multiple opportunities for drug repurposing: Orthogonal 3D viability screen for SK-N-SH cells | SK-N-SH 3D spheroid viability, PI/Hoechst imaging, 72 h | Potency, µM (series often up to 30.7 µM), most hits filed as inhibitors | hit rate 70% among 65 | shares compounds with ATXN2 expr inh
SJ-GBM2 3D tox = qHTS of pediatric cancer cell lines to identify multiple opportunities for drug repurposing: Orthogonal 3D viability screen for SJ-GBM2 cells; shares compounds with ATXN2 expr inh; SJ-GBM2 3D spheroid viability, PI/Hoechst imaging, 72 h; Potency, µM (highest dose often 30.7 µM), actives largely listed as inhibitors; hit rate 80% among 65; AID 1347136, 2019
Daoy spheroid = qHTS of pediatric cancer cell lines to identify multiple opportunities for drug repurposing: Orthogonal 3D viability screen for Daoy cells; shares compounds with ATXN2 expr inh; Daoy 3D spheroid viability, PI/Hoechst imaging, 72 h; Potency, µM (top dose mostly 30.7 µM), most hits filed as inhibitors; hit rate 50% among 65
TC32 3D casp = qHTS of pediatric cancer cell lines to identify multiple opportunities for drug repurposing: Orthogonal 3D caspase screen for TC32 cells. Potency, µM (series often up to 30.7 µM), actives largely listed as inhibitors. hit rate 30% among 65. TC32 3D spheroids, caspase-3/7 fluorescence imaging, 24 h. shares compounds with ATXN2 expr inh. AID 1347138, 2019
TC32 3D tox = qHTS of pediatric cancer cell lines to identify multiple opportunities for drug repurposing: Orthogonal 3D viability screen for TC32 cells; shares compounds with ATXN2 expr inh; TC32 3D spheroid viability, PI/Hoechst imaging, 72 h; Potency, µM (series often up to 30.7 µM), hits mostly inhibitors; hit rate 60% among 65; AID 1347139, 2019
MG63 3D tox = qHTS of pediatric cancer cell lines to identify multiple opportunities for drug repurposing: Orthogonal 3D viability screen for MG 63 (6-TG R) cells | MG-63 (6-TG R) 3D spheroid viability, PI/Hoechst imaging, 72 h | Potency, µM (highest dose often 30.7 µM), most hits filed as inhibitors | hit rate 50% among 65 | AID 1347140, 2019 | shares compounds with ATXN2 expr inh
RD 3D tox = qHTS of pediatric cancer cell lines to identify multiple opportunities for drug repurposing: Orthogonal 3D viability screen for RD cells. shares compounds with ATXN2 expr inh. RD rhabdomyosarcoma 3D spheroid viability, PI/Hoechst imaging, 72 h. Potency, µM (doses to about 30.7 µM), actives largely listed as inhibitors. hit rate 50% among 65
* hit, by the source's call; i = inactive; u = inconclusive; x = no result shown; ! = not confirmed by another sample. Rows were chosen to be rich in hits. Some 17% of all compounds tested hit in one or more screens of this group. Calls come from the whole dose curve; as a rule, active = well fitted curve in the direction sought with a large enough effect; inconclusive = small, poorly fitted or top-dose-only effect, or another doubt; inactive = no such curve, though single readings can be large; an effect the other way counts as inactive or inconclusive.

SMILES | TDP1 cell noCPT | DT40 TDP1 CPT | ATXN2 expr inh | S2 tox | HepG2 viability | TGFb SMAD3 inh | SKNSH spheroid | SJ-GBM2 3D tox | Daoy spheroid | TC32 3D casp | TC32 3D tox | MG63 3D tox | RD 3D tox
C[C@H]1[C@@H](OC(=O)CCC(=O)O)O[C@@H]2O[C@@]3(C)CC[C@@H]4[C@H](C)CC[C@@H]1[C@@]24OO3 | x | x | u | x | x | x | u | 1.3µM* | i | u | u | u | 0.91µM*
CCS(=O)(=O)N1CCc2cc(C(=O)Nc3cccc(Cl)c3C)ccc21 | u | u | 12% | i | -36% | -19% | x | x | x | x | x | x | x
COC(=O)C1=C(C)NC(=O)NC1c1cccc(OC)c1OCc1ccccc1 (centres undefined) | u | u | 0% | i | 0% | 0% | x | x | x | x | x | x | x
CC(=O)[C@]1(O)Cc2c(O)c3c(c(O)c2[C@@H](O[C@H]2C[C@H](N)[C@H](O)[C@H](C)O2)C1)C(=O)c1ccccc1C3=O | 0.0073µM* | 0.15µM* | 13µM*! | x | -107% | 28% | 0.091µM* | 0.16µM* | 1.8µM* | 7.2µM* | 0.2µM* | 1.1µM* | 1.6µM*
Cc1cnc(C(=O)OCC(=O)NCc2ccc(Cl)cc2)cn1 | 1% | -3% | 0% | i | 1% | -9% | x | x | x | x | x | x | x
COc1ccc(CCN(C)CC(O)COc2c(C)ccc(C)c2C)cc1OC (centres undefined) | u | u | -25% | i | -16% | -12% | x | x | x | x | x | x | x
Cc1oc2c(C)c(O)ccc2c(=O)c1-c1cnn(-c2ccccc2)c1 | u | -27% | -6% | i | -73% | u | x | x | x | x | x | x | x
COc1cccc2c1C(=O)c1c(O)c3c(c(O)c1C2=O)C[C@@](O)(C(=O)CO)C[C@@H]3O[C@H]1C[C@H](N)[C@@H](O)[C@H](C)O1 | 0.15µM* | 0.16µM* | 0.43µM*! | x | -32% | 3.2µM* | 0.51µM* | 0.91µM* | 1.6µM* | 1µM* | 0.81µM* | 5.1µM* | 9.1µM*
COCC(C)n1c(C)cc(C(=O)CSc2nnnn2C2CCCC2)c1C (centres undefined) | u | -22% | x | u | -5% | -1% | x | x | x | x | x | x | x
C=C(C)C1CC=C(C)/C(=N\NC(=O)CCc2ccccc2)C1 (centres undefined) | u | -26% | -20% | i | 4% | 10% | x | x | x | x | x | x | x
CCc1nc(N)nc(N)c1-c1ccc(Cl)cc1 | 0.65µM* | 0.94µM* | u | i | -36% | u | u | 0.91µM* | u | i | u | u | u
CCOc1ccc(C(=O)OCc2cc(=O)n3nc(C(C)C)sc3n2)cc1 | -8% | -12% | -2% | i | -20% | u | x | x | x | x | x | x | x
CC(=O)NNC(=O)c1[nH]c2ccc(Br)cc2c1-c1ccccc1 | -1% | -19% | 0% | i | -15% | u | x | x | x | x | x | x | x
O=C(OCC(=O)N1CCCc2ccccc21)c1c(F)cccc1F | 13% | 13% | 2% | i | -12% | 0% | x | x | x | x | x | x | x
C[C@@H]1C[C@H]2[C@@H]3CCC4=CC(=O)C=C[C@]4(C)[C@@]3(Cl)[C@@H](O)C[C@]2(C)[C@@]1(OC(=O)c1ccco1)C(=O)CCl | 12µM* | 16µM* | u | u | -42% | -4% | i | u | i | i | i | i | i
